Structures are written as SMILES. In all, about 39,000 compounds went through this assay and about 3,300 (8.5%) were called active. Many of the other results were omitted from the sample, so actives are more common in it than they were.

This experiment deals with HepG2. In words: cytotoxicity call (relative viability < 0.9). Particulars: 10 µM.
For `C[C@@H]1CN([C@H](C)CO)C(=O)Cc2cc(NC(=O)NC3CCCCC3)ccc2O[C@H]1CN(C)Cc1ccc(C(=O)Nc2ccccc2N)cc1`, the cytotoxicity call is “inactive”.
For `C[C@@H]1CN([C@@H](C)CO)C(=O)c2cccc(NS(C)(=O)=O)c2O[C@H]1CN(C)C(=O)Nc1ccccc1`, the cytotoxicity call was “inactive”.
The result for `C[C@H]1CN([C@@H](C)CO)C(=O)c2cc(NC(=O)CCCN(C)C)ccc2O[C@H]1CN(C)Cc1ccccc1` reads “inactive”.
Regarding `CC(=O)N(C)C1(c2ccccc2)CCN(CCC[C@]2(c3ccc(Cl)c(Cl)c3)CCCN(C(=O)c3ccccc3)C2)CC1`, the cytotoxicity call is “active”.
Consider `C[C@H]1CN([C@@H](C)CO)C(=O)Cc2cc(NC(=O)CCCCCC(=O)Nc3ccccc3N)ccc2O[C@H]1CN(C)Cc1ccccc1`, for which the cytotoxicity call is “inactive”.
For the molecule `CCc1c(C(=O)OC)nnc2cc(C)nn12`, the cytotoxicity call is “inactive”.
As to `C[C@H](CO)N1C[C@H](C)[C@@H](CN(C)Cc2ccc(C(F)(F)F)cc2)Oc2ccc(NC(=O)Nc3ccc(C(F)(F)F)cc3)cc2C1=O`, the cytotoxicity call is “inactive”.
For the molecule `C[C@H](CO)N1C[C@H](C)[C@@H](CN(C)C(=O)NC2CCCCC2)OCCCC[C@H](C)Oc2ccc(NS(=O)(=O)c3ccccc3)cc2C1=O`, the cytotoxicity call is “inactive”.
For the molecule `Fc1ccc(-c2nc3ccc4ccccc4c3c3c2CCC3)cc1`, the cytotoxicity call was “inactive”.
On to `O=C(C[C@H]1C[C@@H]2c3cc(NC(=O)c4ccc5c(c4)OCO5)ccc3O[C@@H]2[C@@H](CO)O1)NCc1ccc(Oc2ccccc2)cc1`, for which the cytotoxicity call is “active”.
In the case of `O=C(C[C@H]1CC[C@@H](NC(=O)c2cnccn2)[C@H](CO)O1)NCc1ccccc1F`, the cytotoxicity call is “inactive”.
The result for `C[C@@H]1CN([C@@H](C)CO)C(=O)Cc2cc(NC(=O)Nc3cccc4ccccc34)ccc2O[C@@H]1CN(C)S(=O)(=O)c1ccc(F)cc1` reads “inactive”; that for `CC[C@H]1OC(=O)[C@H](C)[C@@H](O[C@H]2C[C@@](C)(OC)[C@@H](O)[C@H](C)O2)[C@H](C)[C@@H](O[C@@H]2O[C@H](C)C[C@H](N(C)C)[C@H]2O)[C@](C)(O)C[C@@H](C)[C@@H]2N[C@@H](COCCOC)O[C@H]([C@H]2C)[C@]1(C)O`, “inactive”; that for `Cc1noc(C)c1S(=O)(=O)N(C)C[C@H]1Oc2ccc(NC(=O)C3CC3)cc2CC(=O)N([C@H](C)CO)C[C@@H]1C`, “inactive”.
`CN(C)c1ccc(O)c2c1C[C@@H]1C[C@@H]3[C@@H](N(C)C)C(=O)C(C(N)=O)=C(O)[C@]3(O)C(=O)[C@H]1C2=O`: the cytotoxicity call is “inactive”.
As to `COc1ccc(C#Cc2ccc3c(c2)[C@]2(C(=O)N3)[C@H](c3ccc(O)cc3)N3[C@H](c4ccccc4)[C@H](c4ccccc4)OC(=O)[C@H]3[C@@H]2C(=O)N2CCCCCCC2)cc1`, the cytotoxicity call was “inactive”.
As for `FC(F)(F)Oc1ccccc1`, the cytotoxicity call is “inactive”.
In the case of `CN1C(=O)c2cc(NC(=O)c3ccno3)ccc2OC[C@H]2O[C@@H](CC(=O)NC3Cc4ccccc4C3)CC[C@@H]21`, the cytotoxicity call was “inactive”.
Turning to `COCCOC(=O)N1C(=O)[C@@]2(c3cc(C#CCCO)ccc31)[C@H](c1ccc(O)cc1)N1[C@H](c3ccccc3)[C@H](c3ccccc3)OC(=O)[C@H]1[C@@H]2C(=O)N1CCc2cc(OC)c(OC)cc2C1`, the cytotoxicity call was “inactive”.
For the molecule `C[C@H](CO)N1C[C@H](C)[C@H](CN(C)S(=O)(=O)c2ccccc2F)Oc2ncc(C#Cc3ccncc3)cc2C1=O`, the cytotoxicity call was “active”.
With `Cc1ccc(S(=O)(=O)N[C@@H]2CC[C@@H](CCNC(=O)CN3CCOCC3)O[C@@H]2CO)cc1`, the cytotoxicity call is “inactive”.
`CC(=O)O[C@@H]1[C@@H](O[C@@H]2O[C@H](CO)[C@@H](O)[C@H](O)[C@H]2O)[C@@H](O)[C@H](OC[C@H]2O[C@@H](Oc3c(-c4ccc(O)c(O)c4)oc4cc(O)cc(O)c4c3=O)[C@H](O)[C@@H](O)[C@H]2O)O[C@H]1C`: the cytotoxicity call was “active”.
Take `C[C@H]1CN([C@@H](C)CO)C(=O)Cc2cc(NC(=O)Cc3cn(C)c4ccccc34)ccc2O[C@@H]1CN(C)Cc1ccc(-c2ccccc2)cc1`: the cytotoxicity call was “inactive”.
The result for `C[C@@H]1CCCCO[C@@H](CN(C)S(C)(=O)=O)[C@@H](C)CN([C@@H](C)CO)C(=O)c2cc(NS(=O)(=O)c3ccc(F)cc3)ccc2O1` reads “inactive”.
Consider `C[C@@H]1CN([C@H](C)CO)C(=O)CCCn2cc(nn2)CO[C@@H]1CN(C)C(=O)c1cc(-c2ccccc2)on1`, for which the cytotoxicity call was “inactive”.
The result for `C[C@@H]1CN([C@H](C)CO)C(=O)c2cc(C#CC3(O)CCCC3)cnc2O[C@@H]1CN(C)S(C)(=O)=O` reads “inactive”.
On to `Cc1noc(C)c1NC(=O)Nc1ccc2c(c1)C(=O)N([C@@H](C)CO)C[C@H](C)[C@@H](CN(C)Cc1ccc(Cl)c(Cl)c1)OCCCC[C@@H](C)O2`, for which the cytotoxicity call is “active”.
With `Cc1noc(C)c1S(=O)(=O)Nc1ccc2c(c1)C(=O)N([C@@H](C)CO)C[C@H](C)[C@H](CN(C)C(=O)Nc1cccc3ccccc13)OCCCC[C@H](C)O2`, the cytotoxicity call was “inactive”.
With `C[C@H](CO)N1C[C@H](C)[C@@H](CN(C)Cc2ccc(-c3ccccc3)cc2)Oc2ccc(NC(=O)Cc3ccccc3)cc2CC1=O`, the cytotoxicity call was “inactive”.
Regarding `COc1ccc(NC(=O)N(C)C[C@H]2OCCCC[C@@H](C)Oc3ccc(NS(=O)(=O)c4c(C)noc4C)cc3C(=O)N([C@@H](C)CO)C[C@H]2C)cc1`, the cytotoxicity call is “inactive”.
For `Nc1nc(=O)c2c([nH]1)NCC(CNc1ccc(C(=O)NC(CCC(=O)O)C(=O)O)cc1)=N2` (stereo not given), the cytotoxicity call is “inactive”.
Turning to `CCN(CCCCOC(=O)c1ccc(OC)c(OC)c1)C(C)Cc1ccc(OC)cc1.Cl` (stereo not given), the cytotoxicity call is “active”.
As to `Cc1ccc(S(=O)(=O)N(C)C[C@H]2OCCCC[C@H](C)Oc3ccc(NC(=O)Nc4ccc(F)cc4)cc3C(=O)N([C@@H](C)CO)C[C@H]2C)cc1`, the cytotoxicity call is “inactive”.
On to `O=C(NCc1ccccn1)C1CCNCC1`, for which the cytotoxicity call was “inactive”.
The result for `C[C@H]1CN([C@@H](C)CO)C(=O)c2cccc(NC(=O)c3ccc(-c4nccs4)cc3)c2O[C@H]1CN(C)C(=O)Nc1ccc(F)cc1` reads “inactive”; that for `C[C@H]1CN([C@@H](C)CO)C(=O)c2cc(NC(=O)Cc3cn(C)c4ccccc34)ccc2O[C@@H]1CN(C)C(=O)Nc1ccc(C(F)(F)F)cc1`, “active”; that for `COCC#Cc1ccc([C@H]2[C@@H](CO)N3C(=O)CN(C(=O)C4CCOCC4)C[C@H]23)cc1`, “inactive”.
In the case of `COc1ccc(S(=O)(=O)Nc2ccc3c(c2)C(=O)N([C@H](C)CO)C[C@@H](C)[C@H](CN(C)C(=O)NC(C)C)O3)cc1`, the cytotoxicity call was “inactive”.
With `C[C@@H]1CN([C@H](C)CO)C(=O)c2cc(NC(=O)Nc3ccccc3)ccc2O[C@@H](C)CCCCO[C@H]1CN(C)C(=O)Cc1ccccc1`, the cytotoxicity call is “inactive”.
As to `C[C@@H]1CN([C@@H](C)CO)C(=O)c2cc(N(C)C)ccc2O[C@@H](C)CCCCO[C@H]1CN(C)C(=O)Nc1cccc2ccccc12`, the cytotoxicity call is “inactive”.
Regarding `C[C@@H]1CN([C@H](C)CO)C(=O)c2cc(NS(=O)(=O)c3ccc(Cl)cc3)ccc2O[C@@H](C)CCCCO[C@@H]1CN(C)C(=O)c1ccncc1`, the cytotoxicity call is “inactive”.
For `C[C@H]1CN([C@@H](C)CO)C(=O)c2cc(C#CCN(C)C)cnc2O[C@@H]1CN(C)C(=O)Nc1cc(F)ccc1F`, the cytotoxicity call is “inactive”.
Regarding `C1CCC(C(C[C@H]2CCCCN2)C2CCCCC2)CC1`, the cytotoxicity call is “active”.
The result for `CCNc1ncnc2c1nnn2C` reads “inactive”.
For `Cc1ccc(S(=O)(=O)N(C)C[C@H]2OCCCC[C@@H](C)Oc3ccc(NC(=O)NC4CCCCC4)cc3C(=O)N([C@H](C)CO)C[C@H]2C)cc1`, the cytotoxicity call was “active”.
Turning to `C[C@@H]1CN([C@H](C)CO)C(=O)Cc2cc(NC(=O)CCN3CCOCC3)ccc2O[C@@H]1CN(C)CC1CC1`, the cytotoxicity call was “inactive”.
For `Cc1ccc(S(=O)(=O)N[C@@H](Cc2ccccc2)C(=O)NCCCn2cc(CCC(=O)NO)nn2)cc1`, the cytotoxicity call is “inactive”.
For the molecule `C[C@H]1CCCCO[C@H](CN(C)Cc2ccc(C(F)(F)F)cc2)[C@@H](C)CN([C@@H](C)CO)C(=O)c2cc(NC(=O)NC3CCCCC3)ccc2O1`, the cytotoxicity call is “active”.
For `c1ccc(CNc2nn[nH]n2)cc1`, the cytotoxicity call is “inactive”.
Consider `COc1ccc(NC(=O)Nc2ccc3c(c2)C(=O)N([C@@H](C)CO)C[C@@H](C)[C@H](CN(C)Cc2ccc(Cl)c(Cl)c2)O3)cc1`, for which the cytotoxicity call is “inactive”.
Regarding `C[C@H]1CN([C@@H](C)CO)C(=O)c2cc(NC(=O)CCN3CCOCC3)ccc2O[C@@H]1CN(C)CC1CCCCC1`, the cytotoxicity call is “inactive”.
As to `COCC#Cc1ccc2c(c1)O[C@@H](CN(C)C(=O)c1ccccc1)[C@H](C)CN([C@H](C)CO)S2(=O)=O`, the cytotoxicity call was “inactive”.
For `COc1ccc(C(=O)Nc2cccc(CN3C(=O)[C@]4(O[C@H](CC(=O)N(CCO)Cc5ccccc5)[C@@H]([Si](C)(C)c5ccc(OC)cc5)[C@@H]4C)c4ccccc43)c2)cc1`, the cytotoxicity call is “active”.
The result for `Cc1ccc(S[C@]2(C(=O)NCC(C)C)CC(=O)N(Cc3ccccc3)[C@@H]2c2ccc(CO)cc2)cc1` reads “inactive”; that for `C[C@H]1CN([C@@H](C)CO)S(=O)(=O)c2ccc(C#CC3(O)CCCC3)cc2O[C@H]1CN(C)C(=O)Nc1ccc(F)cc1`, “inactive”.
With `CCCNC(=O)N1C[C@@H](O)COC[C@H]2O[C@H](CC(=O)N3CCOCC3)CC[C@@H]21`, the cytotoxicity call is “inactive”.
Regarding `C[C@@H]1CN([C@H](C)CO)S(=O)(=O)c2ccc(C#CC3(O)CCCC3)cc2O[C@@H]1CN(C)C(=O)c1ccccc1`, the cytotoxicity call was “inactive”.
Turning to `O=C(C[C@@H]1C[C@@H]2c3cc(NS(=O)(=O)c4ccc(F)cc4)ccc3O[C@@H]2[C@H](CO)O1)N1CCCCC1`, the cytotoxicity call was “inactive”.
For the molecule `Cc1ccc(S(=O)(=O)Nc2ccc3c(c2)C(=O)N([C@H](C)CO)C[C@@H](C)[C@@H](CN(C)Cc2ccc(C(F)(F)F)cc2)OCCCC[C@H](C)O3)cc1`, the cytotoxicity call is “active”.
The result for `CN1C(=O)c2cc(NC(=O)Nc3ccccc3F)ccc2OC[C@H]2O[C@@H](CC(=O)NCc3ccc(-c4ccccc4)cc3)CC[C@@H]21` reads “inactive”; that for `C[C@@H]1CN([C@@H](C)CO)C(=O)c2cccc(NC(=O)c3cnccn3)c2O[C@H]1CN(C)CC1CCCCC1`, “inactive”; that for `C[C@H]1O[C@@H](n2cc(F)c(=O)[nH]c2=O)[C@H](O)[C@@H]1O`, “inactive”.
`O=C(C[C@H]1CC[C@@H]2[C@H](COC[C@@H](O)CN2C(=O)Nc2ccc(Cl)c(Cl)c2)O1)NCc1ccc(Cl)c(Cl)c1`: the cytotoxicity call was “inactive”.
Regarding `C[C@H](CO)N1C[C@H](C)[C@@H](CN(C)C(=O)Nc2ccccc2C(F)(F)F)OCc2cn(nn2)CCCC1=O`, the cytotoxicity call is “inactive”.
On to `COc1ccc(NC(=O)N(C)C[C@@H]2Oc3ccc(NC(=O)CCCN(C)C)cc3C(=O)N([C@H](C)CO)C[C@@H]2C)cc1`, for which the cytotoxicity call was “inactive”.
Consider `CC(C)NC(=N)NC(=N)Nc1ccc(Cl)cc1.Cl`, for which the cytotoxicity call is “active”.
For the molecule `CCOC(=O)N(C)C[C@@H]1OCc2cn(nn2)CCCC(=O)N([C@H](C)CO)C[C@@H]1C`, the cytotoxicity call is “inactive”.
For the molecule `C[C@@H]1CN([C@@H](C)CO)C(=O)c2cc(NC(=O)Cc3cn(C)c4ccccc34)ccc2O[C@@H]1CN(C)C(=O)Nc1ccc(C(F)(F)F)cc1`, the cytotoxicity call is “inactive”.
As to `Cc1ccc(S(=O)(=O)Nc2ccc3c(c2)C(=O)N([C@@H](C)CO)C[C@@H](C)[C@H](CN(C)S(=O)(=O)c2ccc(F)cc2)O3)cc1`, the cytotoxicity call was “inactive”.
As for `Cc1ccc(S(=O)(=O)Nc2ccc3c(c2)C(=O)N([C@@H](C)CO)C[C@H](C)[C@@H](CN(C)C(=O)Cc2ccccc2)OCCCC[C@H](C)O3)cc1`, the cytotoxicity call was “inactive”.

The values are drawn from the antibiotic and cytotoxicity screens of Wong et al. (2023).
